Data from the supplement of paper PMC6992640.
± gives the standard deviation of the averaged measurements.

Key:
Assay in all cases: cell viability (% of vehicle); higher = less cytotoxic
HCI01 [1] = cells of a triple-negative basal-like breast cancer xenograft; conditions: 1 µM; 72 h
UCD52 [2] = cells of a triple-negative basal-like breast cancer xenograft; conditions: 1 µM; 72 h
WHIM2 [3] = cells of a triple-negative basal-like breast cancer xenograft; conditions: 1 µM; 72 h
WHIM30 [4] = cells of a triple-negative basal-like breast cancer xenograft; conditions: 1 µM; 72 h
HCI01 [5] = conditions: 10 µM; 72 h
HCI03 = cells of an ER-positive luminal breast cancer xenograft; conditions: 10 µM; 72 h
HCI09 = cells of a triple-negative luminal androgen receptor type breast cancer xenograft; conditions: 10 µM; 72 h
HCI11 = cells of an ER-positive luminal breast cancer xenograft; conditions: 10 µM; 72 h
HCI13 = cells of an ER-positive luminal breast cancer xenograft; conditions: 10 µM; 72 h
HCI16 = cells of a triple-negative basal-like breast cancer xenograft; conditions: 10 µM; 72 h
UCD52 [6] = conditions: 10 µM; 72 h
WHIM2 [7] = conditions: 10 µM; 72 h
WHIM30 [8] = conditions: 10 µM; 72 h

Row | SMILES | cell viability (HCI01 [1]) | cell viability (UCD52 [2]) | cell viability (WHIM2 [3]) | cell viability (WHIM30 [4]) | cell viability (HCI01 [5]) | cell viability (HCI03) | cell viability (HCI09) | cell viability (HCI11) | cell viability (HCI13) | cell viability (HCI16) | cell viability (UCD52 [6]) | cell viability (WHIM2 [7]) | cell viability (WHIM30 [8])
1 | Clc1ccc(C(Cn2ccnc2)OCc2ccc(Sc3ccccc3)cc2)c(Cl)c1.O=[N+]([O-])O (stereo not drawn) [Fenticonazole Nitrate] | 89.6 | 92.5 | 107 | 91.5 | 40.8 ± 0.92 | 96.9 | 19.2 ± 2.4 | 74.8 | 44.74 ± 0.32 | 105 | 59.12 ± 0.32 | 40.7 ± 11 | 91.8 ± 8.3
2 | CC(=O)c1cc2c(o1)C(=O)c1ccccc1C2=O [Napabucasin] | 30.1 | 29.6 | 50.3 | 33.9 | 54.9 ± 23 | 54.2 | 29.1 ± 9.1 | 21.8 | 46.9 ± 9.2 | 58.7 | 40.3 ± 7.5 | 72.4 ± 12 | 45.1 ± 7.3
3 | CN1CCN(CCCN2c3ccccc3Sc3ccc(C(F)(F)F)cc32)CC1.Cl.Cl [Trifluoperazine 2HCl] | 95.7 | 82.1 | 102 | 84.9 | 42.8 ± 8.5 | 57.4 | 30.2 ± 8 | 82.1 | 42.2 ± 2 | 54.1 | 33.8 ± 2.4 | 43.3 ± 3.1 | 97.8 ± 6.6
4 | Cl.OC(CNCC(O)C1CCc2cc(F)ccc2O1)C1CCc2cc(F)ccc2O1 (stereo not drawn) [Nebivolol] | 91.1 | 92.3 | 91.5 | 103 | 75.3 ± 2.5 | 87.2 | 86.8 ± 8.1 | 87.2 | 94.2 ± 18 | 64.9 | 38.43 ± 0.34 | 40.5 ± 9.2 | 81 ± 2.3
5 | CN(C)CC=CC(=O)Nc1cc2c(Nc3ccc(F)c(Cl)c3)ncnc2cc1OC1CCOC1 (stereo not drawn) [Afatinib (BIBW2992)] | 71.3 | 27.2 | 50.9 | 49.6 | 25.61 ± 0.24 | 47.7 | 15.1 ± 1.8 | 73.5 | 43.4 ± 1.5 | 55.4 | 18.7 ± 0.37 | 34.6 ± 2.6 | 44.3 ± 6.3
6 | COc1ccc2cc1Oc1ccc(cc1)CC1c3c(cc4c(c3Oc3cc5c(cc3OC)CCN(C)C5C2)OCO4)CCN1C (stereo not drawn) [Cepharanthine] | 86.1 | 52.9 | 80.7 | 60.6 | 57.1 ± 12 | 64.3 | 26.6 ± 5.9 | 73.5 | 159 ± 37 | 170 | 36.2 ± 1.8 | 64.7 ± 8.1 | 94.3 ± 9.8
7 | CC[C@H](C)[C@H]1O[C@]2(CC[C@@H]1C)C[C@@H]1C[C@@H](C/C=C(\C)[C@@H](O[C@H]3C[C@H](OC)[C@@H](O[C@H]4C[C@H](OC)[C@@H](O)[C@H](C)O4)[C@H](C)O3)[C@@H](C)/C=C/C=C3\CO[C@@H]4[C@H](O)C(C)=C[C@@H](C(=O)O1)[C@]34O)O2 [Ivermectin] | 90.6 | 57.6 | 86.6 | 73.3 | 38.3 ± 8 | 81.2 | 20 ± 3.4 | 81 | 37.6 ± 8.1 | 82.9 | 76.3 ± 3 | 40.5 ± 7.1 | 36.2 ± 3
8 | CN(C)CC=CC(=O)Nc1cc2c(Nc3ccc(F)c(Cl)c3)ncnc2cc1OC1CCOC1.O=C(O)C=CC(=O)O.O=C(O)C=CC(=O)O (stereo not drawn) [Afatinib dimaleate] | 85.2 | 32.7 | 57.8 | 56 | 35.3 ± 3 | 53.8 | 35.2 ± 4.2 | 32.5 | 32.4 ± 2.1 | 30.7 | 40.1 ± 7.4 | 41.1 ± 4.1 | 54.6 ± 7
9 | COc1ccc(C[C@H](N)C(=O)N[C@@H]2[C@H](O)[C@H](n3cnc4c(N(C)C)ncnc43)O[C@@H]2CO)cc1.Cl.Cl [Puromycin dihydrochloride] | 93.8 | 22.3 | 86.9 | 76.8 | 28.6 ± 2.4 | 58.6 | 26.89 ± 0.082 | 33.4 | 51.1 ± 14 | 52 | 34.5 ± 0.59 | 42 ± 4.2 | 33.3 ± 2.3
10 | CC(C)CC(NC(=O)C(NC(=O)c1cccc(-c2ccccc2)n1)C(C)O)B(O)O (stereo not drawn) | 55.2 | 25 | 132 | 22.5 | 76.8 ± 10 | 93.4 | 15.8 ± 2 | 171 | 40.5 ± 10 | 82.8 | 66 ± 0.77 | 42.8 ± 3.3 | 93.3 ± 3.5
11 | COc1cc(Nc2ncc(F)c(Nc3ccc4c(n3)N(COP(=O)(O)O)C(=O)C(C)(C)O4)n2)cc(OC)c1OC [Fostamatinib (R788)] | 116 | 92.3 | 79 | 112 | 88.3 ± 8.6 | 102 | 87.2 ± 7 | 61 | 74.5 ± 1 | 65 | 55.7 ± 3.7 | 58.1 ± 4.2 | 86.6 ± 6.6
12 | CCCCc1oc2ccccc2c1C(=O)c1cc(I)c(OCCN(CC)CC)c(I)c1.Cl [Amiodarone HCl] | 96.6 | 101 | 94.7 | 98.4 | 69.5 ± 16 | 54.7 | 32.8 ± 9.1 | 75 | 36.2 ± 4 | 60 | 40.7 ± 7.3 | 37 ± 6 | 83.1 ± 5.7
13 | CN(C)CCOc1ccc(C(=C(CCCl)c2ccccc2)c2ccccc2)cc1.O=C(O)CC(O)(CC(=O)O)C(=O)O [Toremifene Citrate] | 127 | 98.4 | 119 | 102 | 37.2 ± 1.9 | 63.8 | 34.3 ± 1.8 | 86.8 | 46.4 ± 2.6 | 73.2 | 38.3 ± 2.4 | 43.3 ± 4.1 | 54.4 ± 4.8
14 | C=CC(=O)N1CCC(Oc2cc3c(Nc4ccc(Cl)c(Cl)c4F)ncnc3cc2OC)CC1 [Poziotinib] | 62.3 | 36.5 | 32.9 | 50.7 | 39.4 ± 14 | 48.7 | 47.1 ± 2.5 | 48 | 34.2 ± 4.1 | 66.1 | 44.2 ± 4.5 | 50.5 ± 5.6 | 35.8 ± 10
15 | CNCCC(Oc1ccc(C(F)(F)F)cc1)c1ccccc1.Cl (stereo not drawn) [Fluoxetine HCl] | 91.1 | 75.6 | 99.1 | 84.1 | 98.1 ± 5 | 98.4 | 84.6 ± 29 | 75.2 | 104 ± 12 | 58.6 | 47.8 ± 1.9 | 44.9 ± 6 | 65.9 ± 10
16 | CNC(=O)c1cc(Oc2ccc(NC(=O)Nc3ccc(Cl)c(C(F)(F)F)c3)c(F)c2)ccn1 [Regorafenib] | 103 | 80.7 | 99.6 | 89.9 | 22.5 ± 4.2 | 48 | 13.2 ± 3.8 | 43.5 | 83.1 ± 5.7 | 39.7 | 117 ± 4.5 | 30.6 ± 7.5 | 44.9 ± 1.4
17 | Cc1c(-c2ccc(O)cc2)n(Cc2ccc(OCCN3CCCCCC3)cc2)c2ccc(O)cc12.Cl [Bazedoxifene HCl] | 120 | 94.2 | 89.7 | 91.6 | 56.4 ± 32 | 41.6 | 21.6 ± 0.65 | 73.9 | 38 ± 6.1 | 114 | 45.6 ± 2.9 | 53.2 ± 6.3 | 83.1 ± 1.6
18 | CCC(=C(c1ccccc1)c1ccc(OCCN(C)C)cc1)c1ccccc1.O=C(O)CC(O)(CC(=O)O)C(=O)O [Tamoxifen Citrate] | 111 | 101 | 86.2 | 99.9 | 74 ± 57 | 78.8 | 28.1 ± 6 | 96.5 | 37.6 ± 3.9 | 59.7 | 34.5 ± 0.98 | 42.4 ± 7.6 | 104 ± 7.1
19 | Cl.Clc1ccccc1CN1CCc2sccc2C1 [Ticlopidine HCl] | 99.4 | 97.4 | 99.6 | 91.9 | 56.5 ± 32 | 108 | 82 ± 2.9 | 91.6 | 108 ± 34 | 97.2 | 62.5 ± 2.4 | 82.5 ± 24 | 89.7 ± 5.6
20 | COc1cc2c(Nc3ccc(Br)cc3F)ncnc2cc1OCC1CCN(C)CC1 [Vandetanib (ZD6474)] | 70 | 46.5 | 37.5 | 64.8 | 59.1 ± 20 | 32.2 | 30.7 ± 21 | 52.9 | 73.4 ± 36 | 56.4 | 25.2 ± 4.2 | 54.4 ± 11 | 25.7 ± 1.9
21 | Cl.Nc1ccn(C2OC(CO)C(O)C2O)c(=O)n1 (stereo not drawn) [Cytarabine hydrochloride] | 71.5 | 114 | 86.3 | 90.1 | 75.2 ± 11 | 105 | 122 ± 36 | 147 | 61.5 ± 3.5 | 73.9 | 105 ± 5.7 | 58 ± 8.3 | 81.1 ± 11
22 | CC(C)(C)c1ccc(C(O)CCCN2CCC(C(O)(c3ccccc3)c3ccccc3)CC2)cc1 (stereo not drawn) [Terfenadine] | 89 | 79.9 | 81.1 | 73.1 | 34.4 ± 5.2 | 38.1 | 30.4 ± 2.9 | 55.3 | 48.3 ± 4.8 | 45.8 | 35.1 ± 4 | 42 ± 2.8 | 29.6 ± 3.5
23 | CCCCc1oc2ccc(NS(C)(=O)=O)cc2c1C(=O)c1ccc(OCCCN(CCCC)CCCC)cc1 [Dronedarone] | 98.7 | 81.4 | 91.8 | 79.8 | 32.4 ± 2 | 40.7 | 22.2 ± 1.3 | 90.5 | 35.6 ± 0.56 | 32.7 | 29.7 ± 2.9 | 41.3 ± 5.4 | 38.6 ± 2.7
24 | COC(=O)C1=C(C)NC(C)=C(C(=O)OC2CCCN(Cc3ccccc3)C2)C1c1cccc([N+](=O)[O-])c1.Cl (stereo not drawn) [Benidipine HCl] | 96.3 | 88.8 | 105 | 93.7 | 82.1 ± 16 | 68.3 | 27.9 ± 14 | 83.2 | 36.2 ± 7.7 | 87.5 | 51.4 ± 7.1 | 31.1 ± 6.1 | 64 ± 4.1
25 | Cc1cn(-c2cc(NC(=O)c3ccc(C)c(Nc4nccc(-c5cccnc5)n4)c3)cc(C(F)(F)F)c2)cn1 [Nilotinib(AMN-107)] | 78.2 | 77.5 | 88 | 75.3 | 105 ± 61 | 79.8 | 90.1 ± 21 | 76.6 | 91.3 ± 13 | 92.1 | 47.83 ± 0.22 | 69.1 ± 7.7 | 75 ± 2.3
26 | C=C1C(=CC=C2CCCC3(C)C2CCC3C(C)CCCC(C)C)CC(O)CC1O (stereo not drawn) [Alfacalcidol] | 72.3 | 59 | 51.8 | 91.3 | 31.7 ± 13 | 124 | 29.8 ± 8.2 | 70.1 | 52.6 ± 8.1 | 106 | 68.1 ± 0.89 | 49.9 ± 8.4 | 97.46 ± 0.87
